Many of the other results were omitted from the sample, so the strongest signals are more common in it than they were.
What was measured:
Assay in all cases: glycan array binding signal (z-score within array); higher = stronger binding
Settings in all cases: glycan notation: IUPAC condensed, linker removed
Gal3S(b1-3)GalNAc = molecular target: Gal3S(b1-3)GalNAc
Outline: (§1)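 The binding signal is a Z-score computed within each array. Data were drawn from 3228 arrays in the Consortium for Functional Glycomics database, restricted to those with a known protein sequence. Scores were averaged over arrays of the same protein sequence at different concentrations or buffers, and over linkers, and negative values can be taken as non-binding.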

Gal3S(b1-4)GlcNAc6S = molecular target: Gal3S(b1-4)GlcNAc6S
Outline: as §1

Gal6S(b1-4)Glc = molecular target: Gal6S(b1-4)Glc
Outline: as §1

Gal6S(b1-4)GlcNAc = molecular target: Gal6S(b1-4)GlcNAc
Outline: as §1

[1] = molecular target: GalNAc(b1-3)Gal(a1-4)Gal(b1-4)GlcNAc(b1-3)Gal(b1-4)Glc
Outline: as §1

GalNAc(b1-3)GlcNAc = molecular target: GalNAc(b1-3)GlcNAc
Outline: as §1

GalNAc(b1-6)GalNAc = molecular target: GalNAc(b1-6)GalNAc
Outline: as §1

[2] = molecular target: Glc(a1-6)Glc(a1-6)Glc(a1-6)Glc
Outline: as §1

[3] = molecular target: GlcNAc(a1-4)Gal(b1-4)GlcNAc(b1-3)Gal(b1-4)[Fuc(a1-3)]GlcNAc(b1-3)Gal(b1-4)[Fuc(a1-3)]GlcNAc
Outline: as §1

[4] = molecular target: GlcNAc(a1-6)Gal(b1-4)GlcNAc
Outline: as §1

[5] = molecular target: GlcNAc(b1-3)Gal(b1-4)GlcNAc(b1-2)[GlcNAc(b1-3)Gal(b1-4)GlcNAc(b1-6)]Man(a1-6)[GlcNAc(b1-3)Gal(b1-4)GlcNAc(b1-2)Man(a1-3)]Man(b1-4)GlcNAc(b1-4)GlcNAc
Outline: as §1

[6] = molecular target: GlcNAc(b1-3)Gal(b1-4)GlcNAc(b1-3)Gal(b1-4)GlcNAc(b1-2)Man(a1-3)[GlcNAc(b1-3)Gal(b1-4)GlcNAc(b1-3)Gal(b1-4)GlcNAc(b1-2)Man(a1-6)]Man(b1-4)GlcNAc(b1-4)[Fuc(a1-6)]GlcNAc
Outline: as §1

[7] = molecular target: GlcNAc(b1-3)Gal(b1-4)GlcNAc(b1-3)Gal(b1-4)GlcNAc(b1-3)Gal(b1-4)GlcNAc(b1-3)Gal(b1-4)GlcNAc(b1-2)Man(a1-3)[GlcNAc(b1-3)Gal(b1-4)GlcNAc(b1-3)Gal(b1-4)GlcNAc(b1-3)Gal(b1-4)GlcNAc(b1-3)Gal(b1-4)GlcNAc(b1-2)Man(a1-6)]Man(b1-4)GlcNAc(b1-4)GlcNAc
Outline: as §1

GlcNAc(b1-3)Man = molecular target: GlcNAc(b1-3)Man
Outline: as §1

[8] = molecular target: Neu5Ac(a2-3)Gal(b1-3)GlcNAc(b1-2)[Neu5Ac(a2-3)Gal(b1-3)GlcNAc(b1-4)]Man(a1-6)[Neu5Ac(a2-3)Gal(b1-3)GlcNAc(b1-2)Man(a1-3)]Man(b1-4)GlcNAc(b1-4)GlcNAc
Outline: as §1

[9] = molecular target: Neu5Ac(a2-3)Gal(b1-4)GlcNAc(b1-6)[Neu5Ac(a2-3)Gal(b1-3)]GalNAc
Outline: as §1

[10] = molecular target: Neu5Ac(a2-3)Gal(b1-4)[Fuc(a1-3)]GlcNAc(b1-3)Gal(b1-4)GlcNAc
Outline: as §1

[11] = molecular target: Neu5Ac(a2-3)[GalNAc(b1-4)]Gal(b1-4)GlcNAc(b1-3)GalNAc
Outline: as §1

[12] = molecular target: Neu5Ac(a2-6)Gal(b1-4)GlcNAc(b1-2)Man(a1-3)[GlcNAc(b1-2)Man(b1-4)GlcNAc(b1-2)Man(a1-6)]Man(b1-4)GlcNAc(b1-4)GlcNAc
Outline: as §1

[13] = molecular target: Neu5Ac(a2-6)Gal(b1-4)GlcNAc(b1-2)Man(a1-3)[Man(a1-6)]Man(b1-4)GlcNAc(b1-4)GlcNAc
Outline: as §1

[14] = molecular target: Neu5Ac(a2-6)Gal(b1-4)GlcNAc(b1-2)Man(a1-3)[Neu5Ac(a2-6)Gal(b1-4)GlcNAc(b1-2)Man(a1-6)]Man(b1-4)GlcNAc(b1-4)GlcNAc
Outline: as §1

[15] = molecular target: Neu5Ac(a2-6)Gal(b1-4)GlcNAc(b1-3)Gal(b1-4)GlcNAc(b1-3)Gal(b1-4)GlcNAc(b1-2)Man(a1-3)[Neu5Ac(a2-6)Gal(b1-4)GlcNAc(b1-3)Gal(b1-4)GlcNAc(b1-3)Gal(b1-4)GlcNAc(b1-2)Man(a1-6)]GalNAc
Outline: as §1

[16] = molecular target: Neu5Ac(a2-6)Gal(b1-4)GlcNAc(b1-3)Gal(b1-4)GlcNAc(b1-3)GalNAc
Outline: as §1

Neu5Ac(a2-6)GalNAc = molecular target: Neu5Ac(a2-6)GalNAc
Outline: as §1

[17] = molecular target: Neu5Ac(a2-8)Neu5Gc(a2-3)Gal(b1-4)GlcNAc
Outline: as §1

[18] = molecular target: Neu5Gc(a2-3)Gal(b1-3)GlcNAc
Outline: as §1

[19] = molecular target: Neu5Gc(a2-8)Neu5Gc(a2-3)Gal(b1-4)GlcNAc
Outline: as §1

B1: CRT-1 (Homo sapiens), P27797 (protein)
chain: MLLSVPLLLGLLGLAVAEPAVYFKEQFLDGDGWTSRWIESKHKSDFGKFVLSSGKFYGDEEKDKGLQTSQDARFYALSASFEPFSNKGQTLVVQFTVKHEQNIDCGGGYVKLFPNSLDQTDMHGDSEYNIMFGPDICGPGTKKVHVIFNYKGKNVLINKDIRCKDDEFTHLYTLIVRPDNTYEVKIDNSQVESGSLEDDWDFLPPKKIKDPDASKPEDWDERAKIDDPTDSKPEDWDKPEHIPDPDAKKPEDWDEEMDGEWEPPVIQNPEYKGEWKPRQIDNPDYKGTWIHPEIDNPEYSPDPSIYAYDNFGVLGLDLWQVKSGTIFDNFLITNDEAYAEEFGNETWGVTKAAEKQMKDKQDEEQRLKEEEEDKKRKEEEEAEDKEDDEDKDEDEEDEEDKEEDEEEDVPGQAKDEL
Gal3S(b1-3)GalNAc
  glycan array binding signal (z-score): -0.188
Gal3S(b1-4)GlcNAc6S
  glycan array binding signal (z-score): -0.498
Gal6S(b1-4)Glc
  glycan array binding signal (z-score): -0.297
Gal6S(b1-4)GlcNAc
  glycan array binding signal (z-score): -0.673
[1]
  glycan array binding signal (z-score): 0.488
GalNAc(b1-3)GlcNAc
  glycan array binding signal (z-score): 0.853
GalNAc(b1-6)GalNAc
  glycan array binding signal (z-score): 0.544
[2]
  glycan array binding signal (z-score): 0.137
[3]
  glycan array binding signal (z-score): 1.95
[4]
  glycan array binding signal (z-score): -0.513
[5]
  glycan array binding signal (z-score): 2.14
[6]
  glycan array binding signal (z-score): 1.91
[7]
  glycan array binding signal (z-score): 0.27
GlcNAc(b1-3)Man
  glycan array binding signal (z-score): 0.915
[8]
  glycan array binding signal (z-score): -0.396
[9]
  glycan array binding signal (z-score): -0.461
[10]
  glycan array binding signal (z-score): 0.745
[11]
  glycan array binding signal (z-score): -0.233
[12]
  glycan array binding signal (z-score): 12.5
[13]
  glycan array binding signal (z-score): 0.357
[14]
  glycan array binding signal (z-score): 2.53
[15]
  glycan array binding signal (z-score): 1.9
[16]
  glycan array binding signal (z-score): -1.62
Neu5Ac(a2-6)GalNAc
  glycan array binding signal (z-score): 0.869
[17]
  glycan array binding signal (z-score): -0.349
[18]
  glycan array binding signal (z-score): -0.645
[19]
  glycan array binding signal (z-score): -0.33
